15 compounds from PubChem BioAssay (EPA / NIEHS) can be followed below.

The target in assay [1] is bovine Estrogen Receptor (ER), ESR1 (gene 407238) (UniProt P49884). Description: NVS_NR_bER: NovaScreen (NVS) Nuclear Receptor Binding Assay for bovine Estrogen Receptor (ER) (AID 2283345).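 Note: actives lower the bound radioligand count which means they displace the ER ligand.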 The essentials:
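Scintillation counting of displaced radioligand gave the readout; bovine uterine membrane extract supplied the receptor. Measured 18 h post-dose, normalized to DMSO baseline. Single 25 uM duplicate screen preceded concentration-response follow-up.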

Assay [2] deals with Estrogen receptor (Homo sapiens) (UniProt P03372). Description: OT_ER_ERaERa_1440: Odyssey Thera (OT) 24-hour HEK293T Protein-Complementation Assay for Estrogen Receptor-alpha/-alpha Homodimer (AID 2283349).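 Note: hits raise fluorescence above DMSO for agonists and antagonists alike.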 The essentials:
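Stably transfected HEK293T; ERα LBD homodimer PCA. 24 h dosing, fluorescence intensity read, gain-of-signal vs DMSO.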

For assay [3] the target is unchanged. Kind of assay: OT_ER_ERaERa_0480: Odyssey Thera (OT) 8-hour HEK293T Protein-Complementation Assay for Estrogen Receptor-alpha/-alpha Homodimer (AID 2283351).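 Note: rise in fluorescence from reassembled reporter fragments on ERα LBD homodimer in nucleus or whole cell.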 In short, it runs like this: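 Read-out: fluorescence intensity rise relative to DMSO, nuclear for agonists, nuclear plus cytoplasmic for antagonists. Construct is the ERα LBD (aa 310-547) homodimer fragment-complementation pair, stably expressed in HEK293T; exposure 8 h.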

Assay [4] deals with Estrogen receptor (Homo sapiens) + Estrogen receptor beta (Homo sapiens) (UniProt P03372+Q92731). Description: OT_ER_ERaERb_1440: Odyssey Thera (OT) 24-hour HEK293T Protein-Complementation Assay for Estrogen Receptor-alpha/-beta Homodimer (AID 2283356).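 Note: heteromer of ER alpha and ER beta binding domains; hits raise reporter fluorescence and both agonists and antagonists give an increase.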 The essentials: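 24 h exposure; HEK293T PCA cells with ERα/ERβ LBD fragments; signal rise in nuclear or whole-cell fluorescence over vehicle.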
Sequence of Estrogen receptor (Homo sapiens) + Estrogen receptor beta (Homo sapiens) (P03372 whole entry, looked up, the tested form may be a part): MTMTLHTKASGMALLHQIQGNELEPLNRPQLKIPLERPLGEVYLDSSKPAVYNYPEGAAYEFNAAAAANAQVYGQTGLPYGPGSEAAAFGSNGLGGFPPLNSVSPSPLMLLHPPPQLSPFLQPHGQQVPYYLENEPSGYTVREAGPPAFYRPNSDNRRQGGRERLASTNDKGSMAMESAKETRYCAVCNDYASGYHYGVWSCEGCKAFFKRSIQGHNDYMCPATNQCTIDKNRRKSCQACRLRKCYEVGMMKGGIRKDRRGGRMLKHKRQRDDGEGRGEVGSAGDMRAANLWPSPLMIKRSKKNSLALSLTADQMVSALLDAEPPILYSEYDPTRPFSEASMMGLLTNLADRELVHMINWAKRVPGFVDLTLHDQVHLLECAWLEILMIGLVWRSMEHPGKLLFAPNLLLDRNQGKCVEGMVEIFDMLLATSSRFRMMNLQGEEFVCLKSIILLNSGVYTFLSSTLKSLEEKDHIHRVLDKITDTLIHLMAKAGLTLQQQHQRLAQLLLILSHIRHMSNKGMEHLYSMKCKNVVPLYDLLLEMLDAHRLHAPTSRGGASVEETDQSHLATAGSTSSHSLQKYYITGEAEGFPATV
Sequence of Estrogen receptor (Homo sapiens) + Estrogen receptor beta (Homo sapiens) (Q92731 whole entry, looked up, the tested form may be a part): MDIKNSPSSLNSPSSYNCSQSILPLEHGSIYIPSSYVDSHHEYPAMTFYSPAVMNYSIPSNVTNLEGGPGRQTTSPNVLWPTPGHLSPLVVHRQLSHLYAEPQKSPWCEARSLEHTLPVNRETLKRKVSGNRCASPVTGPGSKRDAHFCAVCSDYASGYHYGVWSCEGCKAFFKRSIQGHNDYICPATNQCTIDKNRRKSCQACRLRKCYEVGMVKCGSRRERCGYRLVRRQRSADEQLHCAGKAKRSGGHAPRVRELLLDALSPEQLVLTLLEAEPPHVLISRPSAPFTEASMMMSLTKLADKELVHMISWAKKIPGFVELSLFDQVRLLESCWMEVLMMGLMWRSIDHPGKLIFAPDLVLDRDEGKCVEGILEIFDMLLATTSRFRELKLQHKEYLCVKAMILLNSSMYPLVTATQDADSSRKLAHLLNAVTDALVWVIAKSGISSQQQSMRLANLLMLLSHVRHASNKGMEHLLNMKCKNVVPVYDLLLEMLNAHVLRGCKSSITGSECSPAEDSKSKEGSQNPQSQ

Assay [5] addresses Estrogen receptor beta (Homo sapiens) (UniProt Q92731). Description: OT_ER_ERbERb_0480: Odyssey Thera (OT) 8-hour HEK293T Protein-Complementation Assay for Estrogen Receptor-beta/-beta Homodimer (AID 2283357).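 Note: active means signal gain over DMSO baseline.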 The essentials: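 Fluorescence gain from complemented reporter fragments on ER-beta LBD homodimer in HEK293T was quantified against DMSO controls after 8 h treatment, fixation in 4% formaldehyde and Draq5 staining.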

The target in assay [6] is Glucocorticoid receptor (Homo sapiens) (UniProt P04150). Kind of assay: NVS_NR_hGR: NovaScreen (NVS) Nuclear Receptor Binding Assay for human Glucocorticoid Receptor (GR) (AID 2283363).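 For AC50: activity is loss of specific radioligand binding signal relative to DMSO.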 In short, it runs like this:
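Single-readout cell-free binding: radioligand plus extracted receptor, 16-hour dosing, filter radiodetection; 25 uM duplicate primary, concentration series secondary.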

Assay [7] has as its target Estrogen receptor (Homo sapiens) (UniProt P03372). Description: NVS_NR_hER: NovaScreen (NVS) Nuclear Receptor Binding Assay for human Estrogen Receptor (ER) (AID 2283348). The essentials: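 Radiodetection of ligand displacement in a lysate-based, cell-free format using MCF7 extracts, read at 18 hours. Duplicate 25 uM primary testing, then concentration series for actives.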

For assay [8], the target named is chimpanzee Androgen Receptor (AR), AR (gene 747460) (UniProt O97775). Kind of assay: NVS_NR_cAR: NovaScreen (NVS) Nuclear Receptor Binding Assay for chimpanzee Androgen Receptor (AR) (AID 2283346).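 Note: radioligand displacement from AR measured by scintillation counting in a cell-free assay.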 In short, it runs like this:
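Cell-free radioligand displacement using receptor protein extracted from Sf9/Sf21 cells; bound radioligand measured by scintillation counting 72 hours after chemical dosing. Loss of signal versus DMSO baseline indicates binding; primary screen single-concentration in duplicate at 25 uM, actives followed in concentration series.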

In assay [9] the target is Androgen Receptor/SRC-1 Co-activator, AR (gene 367) (UniProt P10275). Kind of assay: OT_AR_ARSRC1_0960: Odyssey Thera (OT) 16-hour HEK293T Protein-Complementation Assay for Androgen Receptor/SRC-1 Co-activator (AID 2283353).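 Note: actives raise the signal above DMSO so potency reflects increased AR and SRC-1 complex.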 The essentials: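 Readout: 488 nm nuclear-to-cytoplasmic fluorescence ratio from imaging of at least 400 cells per image, 16 h post-dose. Reporter is Venus YFP complementation between AR and SRC-1 fusions, stably expressed in HEK293T; activity scored upward relative to DMSO.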
Sequence of Androgen Receptor/SRC-1 Co-activator, AR (gene 367) (P10275 whole entry, looked up, the tested form may be a part): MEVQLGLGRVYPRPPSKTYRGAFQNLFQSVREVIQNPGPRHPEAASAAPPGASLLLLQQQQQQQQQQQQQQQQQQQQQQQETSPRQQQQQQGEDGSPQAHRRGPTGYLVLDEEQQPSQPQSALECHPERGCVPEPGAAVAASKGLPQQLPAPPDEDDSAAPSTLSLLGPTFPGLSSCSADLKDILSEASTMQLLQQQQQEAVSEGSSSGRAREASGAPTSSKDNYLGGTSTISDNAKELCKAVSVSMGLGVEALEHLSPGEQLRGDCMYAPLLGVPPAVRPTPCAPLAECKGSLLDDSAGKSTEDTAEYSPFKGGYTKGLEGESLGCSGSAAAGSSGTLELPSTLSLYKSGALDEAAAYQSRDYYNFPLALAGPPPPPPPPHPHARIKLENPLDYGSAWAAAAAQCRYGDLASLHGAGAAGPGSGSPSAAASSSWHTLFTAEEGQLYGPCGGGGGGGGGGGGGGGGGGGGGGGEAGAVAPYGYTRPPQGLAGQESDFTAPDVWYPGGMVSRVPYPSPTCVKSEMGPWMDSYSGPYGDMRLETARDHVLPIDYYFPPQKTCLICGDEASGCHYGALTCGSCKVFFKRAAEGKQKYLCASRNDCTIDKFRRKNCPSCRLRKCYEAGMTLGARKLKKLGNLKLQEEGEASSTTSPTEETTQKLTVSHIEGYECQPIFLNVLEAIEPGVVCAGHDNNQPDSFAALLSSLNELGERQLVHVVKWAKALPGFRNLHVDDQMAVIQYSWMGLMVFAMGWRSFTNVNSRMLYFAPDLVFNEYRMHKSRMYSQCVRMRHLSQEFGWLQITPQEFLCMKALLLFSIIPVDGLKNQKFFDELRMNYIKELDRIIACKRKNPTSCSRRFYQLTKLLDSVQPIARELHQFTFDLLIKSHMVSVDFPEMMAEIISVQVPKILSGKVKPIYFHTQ

The target is the same in assay [10]. Description: OT_AR_ARSRC1_0480: Odyssey Thera (OT) 8-hour HEK293T Protein-Complementation Assay for Androgen Receptor/SRC-1 Co-activator (AID 2283354).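 Note: hits raise the complementation signal above DMSO so AC50 marks enhancers.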 The essentials:
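After 8 h dosing, stably expressing HEK293T cells with split-Venus AR/SRC-1 fusions were imaged (488, 635nm). The 488nm N/C ratio per image gave the endpoint, analysed in the positive direction against DMSO.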

Assay [11] concerns the target human Thyroid Receptor Alpha (TRa), THRA (gene 7067) (UniProt P10827). Kind of assay: NVS_NR_hTRa_Antagonist: NovaScreen (NVS) Nuclear Receptor Binding Assay for human Thyroid Receptor Alpha Antagonism (TRa) (AID 2283362).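 Note: activity is loss of signal relative to DMSO baseline.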 The essentials:
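In this biochemical format, receptor protein is dosed with chemical and read after 1 hour via AlphaLISA. Decreases from the DMSO baseline indicate antagonist activity; screening used 25 uM in duplicate before concentration-response confirmation.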

Assay [12] has as its target rat Androgen Receptor (AR), Ar (gene 24208) (UniProt P15207). Kind of assay: NVS_NR_rAR: NovaScreen (NVS) Nuclear Receptor Binding Assay for rat Androgen Receptor (AR) (AID 2283366). In short, it runs like this:
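Actives from a duplicate single-concentration (25 uM) primary run went on to concentration series. Displacement of radioligand was counted by filtration and scintillation, 18 h post-dose, using prostate extracts from testosterone-pretreated rats, with DMSO as baseline.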

Assay [13] addresses human Peroxisome Proliferator-activated Receptor alpha (PPARa), PPARA (gene 5465) (UniProt Q07869). Description: NVS_NR_hPPARa: NovaScreen (NVS) Nuclear Receptor Binding Assay for human Peroxisome Proliferator-activated Receptor alpha (PPARa) (AID 2283359).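 Note: activity means loss of TR-FRET signal versus DMSO baseline.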 In short, it runs like this:
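One-hour incubation, cell-free extracted protein, TR-FRET binding readout; signal loss vs DMSO scored. Screen: 25 uM duplicates, confirmatory dose series for actives.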

The target of assay [14] is rat Mineralocorticoid Receptor (MR), Nr3c2 (gene 25672) (UniProt P22199). Kind of assay: NVS_NR_rMR: NovaScreen (NVS) Nuclear Receptor Binding Assay for rat Mineralocorticoid Receptor (MR) (AID 2283355). The essentials: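 Single-concentration duplicate screen (25 uM) of radioligand binding in adrenalectomized rat brain supernatant; scintillation detection 24 h after dosing. Positive and negative controls ran on each plate, and confirmed actives went to concentration-response.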

For a further assay, the target named is PGR (gene 5241) (UniProt P06401). Kind of assay: NVS_NR_hPR: NovaScreen (NVS) Nuclear Receptor Binding Assay for human Progestron Receptor (PR) (AID 2283360). In short, it runs like this:
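T47D lysate; tritiated or iodinated radioligand; scintillation count at 18 h. DMSO = negative control/baseline. Primary: 25 uM, duplicate. Secondary: concentration series for actives.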

The subject of assay [15] is guinea pig Dopamine Transporter (DAT), gene 100714898. Description: NVS_TR_gDAT: NovaScreen (NVS) Transporter Assay for guinea pig Dopamine Transporter (DAT) (AID 2283369).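 Note: active compounds lower bound radioligand signal relative to DMSO.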 In short, it runs like this: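 Primary pass: duplicate wells at 25 uM, threshold e.g. 30% inhibition. Follow-up: singleton concentration-response, highest 50 uM. Radioligand binding on guinea pig striatal membranes, 2 h, filtration scintillation detection.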

Inconclusive results are not listed. Activity calls are given as the source filed them. Rule for the calls: active = hit-call score of the fitted dose curve at least 0.9, where 1 is the maximum; inconclusive = response in the unintended direction; inactive = score below 0.9.

Sequence of Estrogen receptor (Homo sapiens) (P03372 whole entry, looked up, the tested form may be a part): as the sequence (P03372 whole entry, looked up, the tested form may be a part) above
Sequence of chimpanzee Androgen Receptor (AR), AR (gene 747460) (O97775 whole entry, looked up): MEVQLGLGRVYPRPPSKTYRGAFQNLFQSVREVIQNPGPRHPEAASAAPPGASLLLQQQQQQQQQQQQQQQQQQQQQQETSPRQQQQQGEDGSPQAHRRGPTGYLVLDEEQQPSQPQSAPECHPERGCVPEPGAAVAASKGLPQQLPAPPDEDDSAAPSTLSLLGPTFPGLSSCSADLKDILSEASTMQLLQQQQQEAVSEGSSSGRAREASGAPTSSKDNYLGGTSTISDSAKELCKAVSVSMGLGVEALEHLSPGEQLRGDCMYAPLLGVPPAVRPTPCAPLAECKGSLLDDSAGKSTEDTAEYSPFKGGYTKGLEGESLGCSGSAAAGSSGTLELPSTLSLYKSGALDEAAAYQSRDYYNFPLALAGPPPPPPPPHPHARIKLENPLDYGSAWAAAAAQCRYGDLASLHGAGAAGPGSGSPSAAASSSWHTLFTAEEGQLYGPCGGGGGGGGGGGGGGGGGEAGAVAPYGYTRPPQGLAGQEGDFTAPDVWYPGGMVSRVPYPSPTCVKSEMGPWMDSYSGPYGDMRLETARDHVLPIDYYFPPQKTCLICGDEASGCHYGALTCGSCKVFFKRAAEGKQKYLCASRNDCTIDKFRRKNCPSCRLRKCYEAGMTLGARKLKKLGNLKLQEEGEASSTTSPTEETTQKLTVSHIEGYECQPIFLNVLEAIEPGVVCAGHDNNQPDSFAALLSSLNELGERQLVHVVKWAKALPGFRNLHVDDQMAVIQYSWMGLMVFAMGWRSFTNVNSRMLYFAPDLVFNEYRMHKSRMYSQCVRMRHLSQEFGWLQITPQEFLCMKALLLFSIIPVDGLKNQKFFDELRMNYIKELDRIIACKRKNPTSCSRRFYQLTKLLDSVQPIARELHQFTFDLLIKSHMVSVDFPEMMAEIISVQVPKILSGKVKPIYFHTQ
Sequence of bovine Estrogen Receptor (ER), ESR1 (gene 407238) (P49884 whole entry, looked up): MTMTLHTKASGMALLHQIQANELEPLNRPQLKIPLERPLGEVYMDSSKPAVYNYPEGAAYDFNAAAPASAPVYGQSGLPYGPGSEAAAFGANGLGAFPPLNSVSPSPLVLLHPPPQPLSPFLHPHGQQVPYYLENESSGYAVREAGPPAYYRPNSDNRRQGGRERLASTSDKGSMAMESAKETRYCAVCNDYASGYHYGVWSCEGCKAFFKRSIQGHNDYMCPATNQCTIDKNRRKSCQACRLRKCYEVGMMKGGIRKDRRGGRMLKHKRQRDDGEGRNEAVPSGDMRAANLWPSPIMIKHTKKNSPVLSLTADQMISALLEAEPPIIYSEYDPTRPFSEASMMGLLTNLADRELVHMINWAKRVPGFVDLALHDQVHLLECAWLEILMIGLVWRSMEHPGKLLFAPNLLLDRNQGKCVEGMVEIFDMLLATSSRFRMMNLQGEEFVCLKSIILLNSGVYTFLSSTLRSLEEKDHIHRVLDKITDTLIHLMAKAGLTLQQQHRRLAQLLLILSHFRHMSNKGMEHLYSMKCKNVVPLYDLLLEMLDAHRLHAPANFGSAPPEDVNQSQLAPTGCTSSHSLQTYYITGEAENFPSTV
Sequence of rat Androgen Receptor (AR), Ar (gene 24208) (P15207 whole entry, looked up): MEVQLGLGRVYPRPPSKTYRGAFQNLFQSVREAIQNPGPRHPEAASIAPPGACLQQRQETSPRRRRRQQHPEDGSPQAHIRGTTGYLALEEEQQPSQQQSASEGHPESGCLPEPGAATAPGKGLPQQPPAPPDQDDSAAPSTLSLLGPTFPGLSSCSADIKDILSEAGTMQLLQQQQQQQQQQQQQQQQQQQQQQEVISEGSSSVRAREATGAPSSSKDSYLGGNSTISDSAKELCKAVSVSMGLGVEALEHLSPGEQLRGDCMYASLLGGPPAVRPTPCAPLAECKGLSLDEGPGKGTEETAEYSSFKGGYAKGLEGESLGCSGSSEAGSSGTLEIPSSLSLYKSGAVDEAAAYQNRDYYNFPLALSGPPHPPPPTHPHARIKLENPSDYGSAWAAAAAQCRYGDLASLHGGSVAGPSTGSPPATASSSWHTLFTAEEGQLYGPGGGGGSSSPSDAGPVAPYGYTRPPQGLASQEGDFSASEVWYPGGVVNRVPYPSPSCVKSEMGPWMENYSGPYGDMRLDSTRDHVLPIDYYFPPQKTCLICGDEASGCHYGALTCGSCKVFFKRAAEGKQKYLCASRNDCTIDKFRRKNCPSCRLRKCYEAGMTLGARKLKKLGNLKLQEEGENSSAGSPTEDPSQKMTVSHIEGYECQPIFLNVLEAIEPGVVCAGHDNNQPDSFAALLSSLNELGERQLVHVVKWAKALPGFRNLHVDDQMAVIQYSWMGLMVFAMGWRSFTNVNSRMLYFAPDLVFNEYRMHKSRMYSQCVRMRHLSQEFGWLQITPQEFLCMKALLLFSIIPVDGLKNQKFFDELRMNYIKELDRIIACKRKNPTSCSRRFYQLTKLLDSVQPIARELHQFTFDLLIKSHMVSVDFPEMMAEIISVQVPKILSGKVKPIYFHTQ

In the case of `CC(O)(CS(=O)(=O)c1ccc(F)cc1)C(=O)Nc1ccc(C#N)c(C(F)(F)F)c1` (stereo not drawn), the compound was called inactive in [1], in assay [2], in assay [3], in assay [5] and in [6]. For the same compound, in [4], the concentration at half-maximal activity (AC50) is 5.63 µM (active).
As to `CCOCn1c(-c2ccc(Cl)cc2)c(C#N)c(Br)c1C(F)(F)F`, the outcome in assay [1], in [7] and in assay [3] was inactive. For the same compound, the concentration at half-maximal activity (AC50) in assay [2] is 12.4 µM (active); in [4], 12.4 µM (active); in assay [5], 17.3 µM (active).
Take `O=c1[nH]c2ccccc2n1C1CCN(CCCC(c2ccc(F)cc2)c2ccc(F)cc2)CC1`: the call in [1] and in assay [7] was inactive.
`OCC(c1ccc(Cl)cc1)c1ccc(Cl)cc1`: the outcome in assay [1] was inactive.
Turning to `O=S1(=O)OC(c2cc(Br)c(O)c(Br)c2)(c2cc(Br)c(O)c(Br)c2)c2ccccc21`, the half-maximal activity concentration (AC50) in assay [8] is 18.1 µM (active); in assay [5] it was 46.5 µM (active); in assay [11], 4.18 µM (active); in assay [6] it was 0.426 µM (active); in assay [12] it was 3.11 µM (active). In addition, the result in assay [7], in assay [2], in assay [3], in assay [9], in assay [10] and in assay [4] was inactive.
For `O=S(=O)(c1ccc(Cl)cc1)c1cc(Cl)c(Cl)cc1Cl`, the result in assay [1] was inactive.
With `O=[N+]([O-])c1ccc(Cl)c([N+](=O)[O-])c1`, the compound was classed as inactive in assay [1], in assay [7], in assay [3] and in assay [13]. Also, the AC50 was 11.9 µM (active) in assay [8]; 9.86 µM (active) in [9]; 15 µM (active) in [10]; 4.52 µM (active) in assay [6]; 3.07 µM (active) in [12].
Turning to `Cc1ccc2nc3sc(=O)sc3nc2c1`, the half-maximal activity concentration (AC50) is 0.363 µM (active) in assay [8] and 1.64 µM (active) in assay [6].
For the compound `O=C1c2ccccc2C(=O)C1C(=O)C(c1ccccc1)c1ccc(Cl)cc1` (stereo not drawn), the compound was classed as inactive in assay [1], in assay [2], in assay [3], in assay [9] and in assay [13]. Also, the half-maximal activity concentration (AC50) is 26.4 µM (active) in assay [8]; 17.6 µM (active) in [7]; 30 µM (active) in [10]; 3.72 µM (active) in assay [6]; 4.96 µM (active) in assay [12].
In the case of `CC(C)[C@@H](Nc1ccc(C(F)(F)F)cc1Cl)C(=O)OC(C#N)c1cccc(Oc2ccccc2)c1` (stereo partly drawn), the compound was called inactive in assay [1] and in assay [7].
Take `Cc1cc(C(C)(C)c2ccc(O)c(C)c2)ccc1O`: the outcome in assay [8], in assay [7], in [14] and in assay [12] was inactive. The AC50 with PGR (gene 5241) was 23.3 µM (active); in assay [6], 1.82 µM (active); in assay [15] it was 6.35 µM (active).
In the case of `Nc1ccc(Br)cc1`, in assay [7], the compound was classed as inactive.
With `O=C(O)COc1cc(Cl)c(Cl)cc1Cl`, the result in [9] and in [10] was inactive.
Consider `CC(C)(C)c1cc([N+](=O)[O-])cc(C(C)(C)C)c1O`, for which the result in assay [7] was inactive.
On to `CC(=Cc1ccccc1)[N+](=O)[O-]`, for which the result in [7], in [2], in assay [3], in [4] and in assay [5] was inactive. The values for the concentration at half-maximal activity (AC50) in [9] and in assay [10] were 16.7 µM (active) and 18 µM (active), respectively.
